High-throughput results as filed in PubChem BioAssay.
Shown is part of a subset that was picked to be rich in hits.
Tg IFNy HTS = T. gondii growth inhibition with IFN-gamma, primary screen, cell-based; Toxoplasma gondii growth in IFN-gamma-treated host cells; hits give low values; activity change, negative = inhibition, % (no concentration beside the values); 69,000 tested, 3.8% active; in the data active means activity change below about -70%, passing the limit was not always enough;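 further: host cells are HeLa cells infected with Toxoplasma gondii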
Hits are given with their value; n = inactive; ! = a repeat was not active.

SMILES	Tg IFNy HTS
CC(C)NC(=O)Cn1c(=O)cc(-c2nc(C3CC3)no2)c2ccccc21	n
O=C(C1CCc2ccccc2O1)N1CCC(Cn2cc(C3CC3)nn2)CC1 (centres undefined)	n
CC(C)(C)[S@@](=O)N1Cc2cc(C(=O)NC3CCC3)nc(-c3cccc(Br)c3)c2[C@H]1CCO	n
CCN1C(=O)CCc2cc(C(=O)NC3CCCCC3)ccc21	n
O=C(c1cccc(Cn2cccn2)c1)N1CC[C@@H](c2ccc(F)cc2)[C@H](O)C1	n
S=C(N/N=C1\CCCc2c1[nH]c1ccc(Br)cc21)Nc1ccccc1	-82
C=C(C)[C@@H]1CC[C@]2(CO)CC[C@]3(C)[C@H](CC[C@@H]4[C@@]5(C)CC[C@H](O)C(C)(C)[C@@H]5CC[C@]43C)[C@@H]12	n
CNC(=O)c1ccccc1Sc1ccc2c(/C=C/c3ccccn3)n[nH]c2c1	-75!
Cc1ccc(N=Nc2c(-c3ccccc3)[nH]n(C(N)=S)c2=O)cc1	-105
COc1ccc(-c2nc(C)c(CCNC(=O)C(=O)Nc3c(C)cccc3C)s2)cc1OC	n
CCCN1C(=O)CCc2cc(NC(=O)c3ccc(C(C)C)cc3)ccc21	-106
CN1c2ccc(C3=CCCCC3)cc2[C@@H]2[C@@H](CCN2C(=O)C2CCOCC2)[C@H]1CO	n
Clc1ccccc1CSc1nc(NCc2ccccc2)c2ccccc2n1	n
C[C@]12C[C@H](O)[C@H]3[C@@H](CCC4=CC(=O)CC[C@@]43C)[C@@H]1CC[C@@H]2C(=O)CO	n
CCS(=O)(=O)Nc1cc2c3c(n(S(=O)(=O)CC)c2cc1C)CCCC3=O	n
Cc1ccc(-c2nc(Cn3nnc(C(=O)NCc4ccccc4)c3C)c(C)o2)cc1	n
CCN1C(=O)CCc2cc(C(=O)N3CCOCC3)ccc21	n
CCS(=O)(=O)N1CCN(C(=O)CC2C(=O)NCCN2Cc2ccccc2)CC1 (centres undefined)	n
O=C(Cn1ncc2c(N3CCCCC3)ncnc21)Nc1cccc(Cl)c1	n
CC(C)N1CC[C@]2(CCC[C@@H](CNC(=O)c3cccn3C)O2)C1	n
Cn1nc(CNc2ncccn2)c2c1CN(C(=O)c1ccccc1F)CC2	-106
O=S(=O)(c1ccccc1F)N1CCC2(CC1)COCCN(Cc1cccnc1)C2	n
COc1ccc(-c2nc(C)c(CCNC(=O)c3ccc(C)cc3)s2)cc1	n
COc1ccc(CNc2nc(-c3nnc(-c4cccc(C)c4)o3)nc3ccccc23)cc1	n
O=C(NC(=O)c1sc2ccccc2c1Cl)c1ccccc1O	-107
SMILES	Tg IFNy HTS
Cc1cccc(C(=O)N2CCn3cc(CNC(=O)CC4CC4)nc3C2)n1	n
CCN1c2cc(C)ccc2-n2cccc2C12CCN(C(=O)Nc1cccc(C)c1)CC2	n
O=C(Nc1ccc(-c2nc(-c3ccccc3)co2)cc1)c1cccs1	n
c1ccc(CNc2nc(NCc3ccccc3)c3ccccc3n2)cc1	-108
COc1ccc(OC)c(S(=O)(=O)N2CCC3(CC2)Nc2cc(C)ccc2-n2cccc23)c1	n
CC(C)C(=O)N1CCCC2(CCCN2CCCc2ccccc2)C1 (centres undefined)	n
Cc1ccc(Nc2ncnc3c2cnn3-c2ccc(Cl)cc2)cc1	n
CCOc1ccc2[nH]c(=O)c(CNCCO)cc2c1	-101
COc1ccc(CN2C(=O)N(C)C3(CCN(Cc4cccc(Oc5ccccc5)c4)CC3)C2=O)cc1	-81.1
COc1ccccc1-c1nc(Cn2nnc(-c3nc(-c4ccc(C)cc4)no3)c2C)c(C)o1	n
O=C(c1n[nH]c2ccccc12)N1CCCC(c2[nH]ncc2-c2ccccc2)C1 (centres undefined)	n
Cn1ncc2c1C(COCC1CC1)N(C(=O)c1cscn1)CC2 (centres undefined)	n
COc1ccc(S(=O)(=O)NCCc2csc(-c3ccc(Cl)cc3)n2)cc1C	n
CCC(C)NCCOc1ccc(C(C)(C)c2ccccc2)cc1 (centres undefined)	n
Cc1ccc(Nc2nc(C(=O)Nc3ccc(Cl)cc3)nc3ccccc23)cc1	n
CCCC(=O)Nc1cc(OC)c(NC(=O)c2cccc(C)c2)cc1OC	n
O=C1CC(c2ccsc2)c2cc3cn[nH]c3cc2N1 (centres undefined)	n
Cc1ccc(S(=O)(=O)NCCc2sc(-c3ccc(Cl)cc3)nc2C)c(C)c1	n
COc1cccc(CNC(=O)c2nc(Nc3ccc(F)cc3)c3ccccc3n2)c1	n
c1ccn2c(C3CCN(Cc4cc5n(n4)CCCNC5)CC3)nnc2c1	n
COC(=O)CC1C(=O)NCCN1C(=O)c1cccc2c1NCCC2 (centres undefined)	n
OC1(C(F)(F)F)CC(c2cc3ccccc3o2)=NN1 (centres undefined)	n
CCCN1C(=O)CCc2cc(NC(=O)c3ccc(F)c(Cl)c3)ccc21	-82
